This is one part of a sample in which hits are shown more often than they occur.
TbPYK inhibitor: T. brucei pyruvate kinase inhibition. Potency, µM (titrated, usually from 76.8 µM), for inactives: at the highest dose activity, negative = inhibition, usual class: inhibitors. 410,000 compounds, 0.12% hits. TbPYK enzyme, Kinase-Glo Plus ATP luminescence, 45 min. Q57TT1; active = well fitted curve in the direction sought with a large enough effect; inconclusive = small, poorly fitted or top-dose-only effect, or another doubt; inactive = no such curve, though single readings can be large; an effect the other way counts as inactive or inconclusive; note: potency is the fitted concentration of half-maximal effect; % is set by controls: 0 for no effect and ±100 for the full control effect; nearly all actives have a fitted effect of over 50% in size
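Readout: single end-point luminescence (Kinase-Glo Plus, 10 min). Reaction conditions were TbPYK/substrate plus 130 uM ADP, 45 min at RT, pH 7.2 TEA buffer. No-enzyme wells served as controls, and data were normalized before concentration-response fitting.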
SARS PLpro yeast: inhibitors of SARS-CoV papain-like protease in yeast; S. cerevisiae expressing SARS-CoV PLpro, growth rescue; Potency, µM (series often up to 32.9 µM), without a hit: at the top dose activity, positive = growth rescue, actives largely listed as activators; 330,000 compounds, 0.19% hits; note: potency is the fitted concentration of half-maximal effect; 0% is about no effect; nearly all actives have a fitted effect of over 55% in size
Shiga toxin inh: Shiga toxin inhibition | Vero cells, Shiga toxin protein synthesis inhibition reporter | inhibition, % at 38.7 µM | 290,000 compounds, 9.2% hits; in the data active = inhibition mostly above about 28%, no sharp cut-off; inactive = mostly below about 43%; note: 0% is about no effect
LmPK inhibitor: blocks Leishmania mexicana pyruvate kinase activity; Q27686; purified LmPK, Kinase-Glo ATP luminescence, 1 h; Potency, µM (titrated, usually from 57.5 µM), for inactives: top-dose activity change, negative = inhibition, hits mostly inhibitors; 290,000 compounds, 0.37% hits; AID 1721; active = well fitted curve in the direction sought with a large enough effect; inconclusive = small, poorly fitted or top-dose-only effect, or another doubt; inactive = no such curve, though single readings can be large; an effect the other way counts as inactive or inconclusive; note: potency is the fitted concentration of half-maximal effect; % is set by controls: 0 for no effect and ±100 for the full control effect
Target sequence (Q27686 whole entry, looked up): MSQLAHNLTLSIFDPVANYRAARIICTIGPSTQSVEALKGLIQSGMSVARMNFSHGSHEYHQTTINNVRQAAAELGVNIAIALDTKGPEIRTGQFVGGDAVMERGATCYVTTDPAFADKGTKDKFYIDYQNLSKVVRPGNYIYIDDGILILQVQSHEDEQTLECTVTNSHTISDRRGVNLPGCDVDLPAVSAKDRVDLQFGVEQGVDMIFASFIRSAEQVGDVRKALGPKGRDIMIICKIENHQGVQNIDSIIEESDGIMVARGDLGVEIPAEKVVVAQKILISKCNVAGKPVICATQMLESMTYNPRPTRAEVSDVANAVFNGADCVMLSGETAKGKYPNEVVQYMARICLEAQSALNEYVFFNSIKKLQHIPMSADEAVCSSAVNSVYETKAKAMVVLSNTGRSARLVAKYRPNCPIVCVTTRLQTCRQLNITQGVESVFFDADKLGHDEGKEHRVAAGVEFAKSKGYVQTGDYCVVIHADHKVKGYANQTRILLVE
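0.1 nM LmPK, 0.5 mM PEP, 0.1 mM ADP; 50 mM imidazole pH 7.2, 7 mM MgCl2, 50 mM KCl; 1 h RT. Kinase-Glo luminescence readout, normalized to no-enzyme (full inhibition) and uninhibited wells.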
NS1 inh: influenza NS1 inhibition. Potency, µM (doses to about 46.1 µM), for inactives: at the highest dose activity, positive = more growth. 270,000 compounds, 0.4% hits. AID 2326; note: potency is the fitted concentration of half-maximal effect; actives are rising curves; nearly all actives have a fitted effect of over 50% in size
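OD600 was taken as the measure of yeast growth restored by compound in an NS1-expressing S. cerevisiae strain. Cells had been washed out of glucose medium and diluted 1:100 into galactose -URA medium, pH 6.0.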
CHX counter: affects cycloheximide protein synthesis inhibition readout, counter-screen. cell reporter, cycloheximide protein synthesis inhibition counterscreen. 300,000 compounds, 12% hits. max response, %; in the data active = max response mostly above about 13%, no sharp cut-off; inactive = mostly below about 14%; note: read at 38.3 µM for the half of the compounds with a filed dose; 0% is about no effect
An asterisk follows results filed as active; ? = inconclusive; . = no result given; + = active, no number; [ ] = another dose, or the depositor's remark. Unless noted, calls come from the whole dose curve.

SMILES	TbPYK inhibitor	SARS PLpro yeast	Shiga toxin inh	LmPK inhibitor	NS1 inh	CHX counter
COc1cc(C=O)cc(Cl)c1OC(=O)N1CCOCC1	2%	1%	17	0%	2%	4
C=CCOc1ccc(/C=C(\C#N)C(=O)Nc2ccccn2)cc1OC	-7%	-2%	-11	-5%	-2%	-7
CN(Cc1ccccc1)c1nc2c(c(=O)[nH]c(=O)n2C)n1CCCc1ccccc1	-1%	-6%	41	-1%	-49%	27*
O=C(Cn1c(=O)n(Cc2ccco2)c(=O)c2ccccc21)Nc1cccc(Cl)c1	-10%	9%	31*	5%	-16%	23*
Cc1cccc(NC(=O)Nc2cccnc2)c1C	4%	1%	28	-6%	7%	0
C=C(C)COc1ccc2c(C)c(CC(=O)OC)c(=O)oc2c1C	7%	-37%	+	3%	-112%	47*
CON=C1C=C(C)C(=O)C(C)=C1C	2%	.	.	.	.	.
Cc1ccc2nc(NC(=S)NC(=O)c3ccc(OC(C)C)cc3)sc2c1	3%	-41%	-6	13µM*	-199%	1
O=c1sc(N2CCN(c3ccccc3F)CC2)nc2ccsc12	-1%	2%	56*	4%	3%	37*
O=c1[nH]c(=S)[nH]c(O)c1N=Nc1ccc2c(c1)OCO2	-16%	-3%	46*	?	.	23*
Cc1ccc(Nc2nc(N)c([N+](=O)[O-])c(NCc3ccco3)n2)cc1	-16%	9%	55*	2%	11%	34*
O=C1N=c2ccccc2=C1c1sc(Nc2cccc(O)c2)nc1O	11%	-4%	48*	-13%	20%	44*
Cc1nn(-c2ccccc2)c(C)c1C(=O)Oc1ccccc1	-12%	-1%	59*	3%	-32%	36*
COc1ccc(-c2n[nH]c(=S)n2-c2ccc(Br)cc2)cc1OC	4µM*	-12%	-9	18µM*	-4%	1
Cc1cc(/C=C2\C(=N)N3N=C(CC(=O)N4CCOCC4)SC3=NC2=O)c(C)n1Cc1ccccc1	-2%	0%	21	3%	5%	1
COc1ccccc1-c1ccc(SCC(=O)N2CCOCC2)nn1	-5%	0%	4	9%	.	9
CC1(C)CC(=O)C2=C(C1)Nc1ccccc1NC2	2%	0%	139*	-5%	.	44*
CNS(=O)(=O)c1cc(C(=O)NCc2ccco2)ccc1Cl	2%	-1%	-3	-2%	-2%	-2
CCN1C(=NCCN2CCOCC2)N[C@@H](CCc2ccccc2)C(C(=O)OC)=C1C	.	?	1	-10%	-6%	7
CC(=O)c1sc(Nc2ccccc2)nc1C	3%	.	.	.	.	.
COc1cccc(OCc2cc(C(=O)NCC3CCCCC3)no2)c1	-1%	-10%	38*	4%	-10%	35*
Cc1ccccc1N1CC(c2nnc(NC(=O)c3ccco3)s2)CC1=O (stereo unspecified)	-2%	.	.	.	.	.
CCOC(=O)C1CCN(C(=O)Nc2ccc3c(c2)nc(C)n3C)CC1	1%	7%	53*	-4%	-21%	49*
CC1COCC(C)N1C1=C(Cl)C(=O)c2ccccc2C1=O (stereo unspecified)	22µM*	.	.	.	.	.
COc1ccc(C(=O)Nc2cccc3c2CCCC3)cc1OC	5%	-1%	-4	-2%	23%	-1
SMILES	TbPYK inhibitor	SARS PLpro yeast	Shiga toxin inh	LmPK inhibitor	NS1 inh	CHX counter
Cc1ccc(S(=O)(=O)N2CCCOC2CNC(=O)C(=O)NCCc2c[nH]c3ccccc23)cc1 (stereo unspecified)	-8%	-5%	96*	5%	?	73*
C/C(=N\NC(=O)c1ccc(O)cc1)c1ccc(NC(=O)Cc2ccccc2)cc1	8%	7%	170*	-4%	2%	36*
N#CCCN1CCN(C(=S)c2ccc(-c3ccc(Cl)cc3)o2)CC1	-19%	-3%	91*	-12%	-55%	28*
CCOC(=O)CCn1nc(-c2ccccc2)cc1N	1%	5%	39*	-1%	4%	35*
Cc1c(C)n(Cc2ccccc2)c2ccc(C(=O)NCCc3ccccc3Cl)cc12	4%[15.4 µM]	.	.	.	.	.
CCOc1ccc(C(=O)Nc2cc(-c3nc4ccccc4[nH]3)ccc2C)cc1[N+](=O)[O-]	3%	-13%	27	2%	-239%	13
CCCOc1cccc(C(=O)NC(=S)Nc2ccccc2)c1	-9%	28%	18	2%	18%	5
O=C(Nc1ccc(F)c(Cl)c1)c1ccc2c(Cl)c3c(nc2c1)CCCC3	1%	.	.	.	.	.
O=c1[nH]c(=S)n(C2CC2)c(O)c1/C=N/Nc1ccccc1	-9%	-23%	65*	2%	-8%	24*
COc1ccc(OC)c(NC(=O)c2ccc(NC(C)=O)cc2)c1	3%	1%	-10	0%	-14%	9

Compound activity from PubChem.
